Screens as filed in PubChem BioAssay.
The sample as a whole holds a higher share of hits than the screen did.
Methyltransferases – Primary Screen for Target Class Profiling of Small Molecule Inhibitors of Methyltransferases. purified enzyme, MTase-Glo SAH luminescence; hits give low values. calls only at 40 µM. 25,000 compounds, 3.9% hits; call rule not given here
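Each enzyme was reacted with SAM and its substrate, with compounds tested once at 40 uM; SAH formed was read by MTase-Glo luminescence.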
Calls only; i = inactive; + = active, no number; ! = not active in a repeat.

SMILES	Methyltransferases
CC1(C(=O)NC2CCCCC2)Cn2c(ccc2-c2ccco2)C(=O)N1Cc1ccccc1Cl (stereo not given)	i
CC(=O)Nc1c2n(c3ccc(F)cc13)CC(C)(C(=O)NC1CCCC1)N(C1CCCCCC1)C2=O (stereo not given)	i
CCOCCCNC(=O)c1cc2n(n1)CC(C)(C(=O)NC1CCCC1)N(C)C2=O (stereo not given)	i
O=c1c2ccccc2n2c(-c3ccccc3)nnc2n1Cc1ccc(F)cc1	i
N#C/C(=C\c1ccc(O)c(O)c1)C(=O)Nc1ccccc1	i
CC1CCCC(NC(=O)C2(C)Cn3c(cc4occc43)C(=O)N2c2ccc(Cl)cc2)C1C (stereo not given)	i
CCS(=O)(=O)N(Cc1cccnc1)c1cccc(-c2ccc(C#N)cc2)c1	i
C=CCc1ccc(O[C@@H]2O[C@H](CO[C@@H]3O[C@@H](C)[C@H](O)[C@@H](O)[C@H]3O)[C@@H](O)[C@H](O)[C@H]2O)cc1	i
Cc1cccc(-c2n[nH]n3c2nc(=O)c2ccc(C(=O)N4CCN(c5ccc(F)cc5)CC4)cc23)c1	i
CC(C)NC(=O)c1ccc2c(=O)n(C(C)C)c3nn(Cc4ccc(F)cc4Cl)c(=O)n3c2c1	i
CC(C)CCn1c(=O)c2ccc(C(=O)NC(C)C)cc2n2c(=O)n(CC(=O)c3cccc(Cl)c3)nc12	i
CN1C(=O)c2cc(C(=O)N3CCN(c4ccccc4)CC3)nn2CC1(C)C(=O)NCc1ccccc1 (stereo not given)	i
CCCn1c(=O)c2ccc(C(=O)NC(C)CC)cc2n2c(=O)n(Cc3ccccc3C)nc12 (stereo not given)	i
COc1ccc(C(=O)N2CC[C@H](c3nnc(-c4ccccc4)o3)C2)cc1	i
COc1ccc(-c2cnc3ccc(NCc4ccc(S(N)(=O)=O)cc4)nn23)cc1OC	+
Cc1nnc(-c2cc(-c3ccccc3Oc3ccccc3)ccn2)n1C	i
Cc1ccc(NC(=O)CSc2nnc3n(CC(C)C)c(=O)c4ccc(C(=O)NCC(C)C)cc4n23)cc1	i
CCCCNC(=O)CCc1nnc2n(Cc3ccc(Cl)cc3)c(=O)c3ccccc3n12	i
O=C(NCc1ccc2c(c1)OCO2)c1sc(=S)n2c1[nH]c(=O)c1ccc(Cl)cc12	+
CC(C)OCCCNC(=O)c1ccc2c(=O)nc3c(-c4cccc(F)c4)n[nH]n3c2c1	i
Fc1ccccc1-c1noc(NCCc2ccc(Cl)cc2)n1	i
CC(C)[C@H](C(=O)Nc1ccc(C(=O)NO)cc1)c1ccccc1	+
COc1cc(/C=C/C(=O)O[C@H]2[C@H](O)[C@@H](CO)O[C@@]2(CO)O[C@H]2O[C@H](CO)[C@@H](O)[C@H](O)[C@H]2O)cc(OC)c1O	i
COc1ccccc1NC(=O)Cn1c(=O)oc2cc(S(=O)(=O)N3CC(C)CC(C)C3)ccc21 (stereo not given)	i
CN(Cc1ccccc1)C(=O)CN(C)S(=O)(=O)c1ccc2[nH]c3c(c2c1)CCCC3	i
SMILES	Methyltransferases
Nc1ccc(CCNc2ncnc3c2ncn3C2OC(CO)C(O)C2O)cc1 (stereo not given)	i
COc1cccc(N2C(=O)c3cc4ccccc4n3CC2(C)C(=O)NC2CCCCCC2)c1 (stereo not given)	i
Cc1ccc(CN2C(=O)c3cc4occc4n3CC2(C)C(=O)NC2CCCCCCC2)cc1 (stereo not given)	i
Fc1ccccc1CN1CCCC2(CCN(c3cnccn3)C2)C1 (stereo not given)	i
CC(C)OCCCn1c(=O)c2ccccc2n2c(=O)n(Cc3c(F)cccc3Cl)nc12	i
COc1ccc2c(c1)c(NC(C)=O)c1n2CC(C)(C(=O)NC2CCCC2)N(Cc2cccs2)C1=O (stereo not given)	i
COc1ccc2c(c1)N1C(=O)C[C@@]34C=CC[N@+]5([O-])CC[C@H]2[C@H](CC3)[C@@]145	i
O=C(NC1CCCC1)C1c2cccn2CC(=O)N1c1cccc(Cl)c1 (stereo not given)	i
CCOC(=O)c1cc2n(n1)CC(C)(C(=O)NCCOC)N(c1ccc(Cl)cc1)C2=O (stereo not given)	i
CCOc1ccc(C(=O)Cn2nc3n(Cc4ccccc4)c(=O)c4ccccc4n3c2=O)cc1	i
O=C(O)Cn1nnc(-c2ccc(CN(CCCCOc3ccc(CN4CCCC4)cc3)CCc3ccccc3)cc2)n1	+
C=C(CO)C(=O)O[C@H]1C[C@@]23O[C@@H]2CC/C(=C/[C@H]2OC(=O)C(=C)[C@H]12)CO[C@H]3O	i
Cn1c(=O)n(C)c2cc(S(=O)(=O)Nc3ccc(Br)cc3)ccc21	i
Cc1ccc(NC(=O)Cn2nc3n(CC(C)C)c(=O)c4ccc(C(=O)NC(C)C)cc4n3c2=O)c(C)c1	i
COc1ccc(-c2cc3n(n2)CC(C)(C(=O)NCc2ccccc2)N(c2ccc(C)c(Cl)c2)C3=O)cc1 (stereo not given)	i
CCOc1ccc(CN2C(=O)c3cc4sccc4n3CC2(C)C(=O)NC2CCCCC2)cc1 (stereo not given)	i
CCOc1ccc(CCNC(=O)CCn2ccc3cc(S(=O)(=O)N4CCCCC4)ccc32)cc1	i
CCOCCCNC(=O)c1cc2c(=O)[nH]c(-c3ccccc3)cn2n1	i
CCN1C(=O)c2cc(C(=O)NC3CCN(Cc4ccccc4)CC3)nn2CC1(C)C(=O)NC1CCCC1 (stereo not given)	i
CCOC(=O)C1(CCOc2ccccc2)CCN(Cc2ccc(O)c(Cl)c2)CC1	i
COc1ccc(CN2C(=O)c3cc4sccc4n3CC2(C)C(=O)NC2CCCCC2)cc1OC (stereo not given)	i
CC1CCC(NC(=O)C2(C)Cn3c(cc4occc43)C(=O)N2Cc2ccccc2Cl)CC1 (stereo not given)	i
C=C1C(=O)O[C@@H]2CC(C)=C([C@@H](C)CCCOC(C)=O)[C@@H](O)[C@H]12	+
O=C(NCC1CC1)c1nc2c(o1)CCN(CCCc1ccccc1)CC2	i
COc1cccc(CNC(=O)Cn2ccc3cc(S(=O)(=O)N4CCCCC4)ccc32)c1	i
SMILES	Methyltransferases
Nc1ccc(-c2cnc(N)c(-c3ccc(Cl)cc3)c2)cn1	+
CCC(=C(c1ccc(OCCN2CCCC2)cc1)c1ccc(OCCN2CCCC2)cc1)c1ccccc1	+
COc1cccc(CNC(=O)Cn2nc3n(CCC(C)C)c(=O)c4ccccc4n3c2=O)c1	i
Oc1ccc(CC2NCCc3cc(O)c(O)cc32)cc1 (stereo not given)	i
CCOC(=O)C1CCN(C(=O)CCn2ccc3cc(S(=O)(=O)N4CCCCC4)ccc32)CC1	i
COc1ccc(Cn2c(=O)c3ccccc3n3c(-c4cccc(OC)c4)nnc23)cc1	i
CCc1ccc(S(=O)(=O)c2nnn3c2nc(NCCC(C)C)c2ccccc23)cc1	i
COc1c(O)cc2c(c1O)C(=O)O[C@H](C)[C@H]2O	+
COC(=O)CCSC/C=C(\C)CCn1cc(CCc2ccc(-c3ccccc3)cc2)nn1	+!
CC(C)CCNC(=O)C1(C)Cn2nc(C(=O)N3CCCC3)cc2C(=O)N1C (stereo not given)	i
CC(C)Oc1ccc(CNC(=O)CNC(=O)C2(C)Cn3c(cc4ccccc43)C(=O)N2C)cc1 (stereo not given)	i
COc1cc(Nc2ncc3c(n2)-c2ccc(Cl)cc2C(c2c(F)cccc2OC)=NC3)ccc1C(=O)O	+!
C=C1C(=O)OC2/C=C(/C)C3=CC(=O)C(C)(CC(OC(=O)/C(C)=C/COC(C)=O)C12)O3 (stereo not given)	+
